Data reported in PubChem BioAssay (NCI).
The panel holds about 83,000 compounds, 20% with a hit somewhere; the sample as a whole holds those more often.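 Growth was measured after 48 h exposure to one concentration of compound in 96-well plates. Values under 10 count as active.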 Values without a mark were called inactive. Active and inactive are the calls of the source.

How the values were obtained:
Experiment in all cases: NCI-60 one-dose screen, 48 h (100 = growth as untreated, 0 = no growth, -100 = all killed)
Settings in all cases: 10 µM unless noted
[1] = tested on: NCI-H23 lung
[2] = tested on: NCI-H226 lung
[3] = tested on: NCI-H322M lung
[4] = tested on: HOP-62 NSCLC
[5] = tested on: NCI-H522 lung
[6] = tested on: A549/ATCC NSCLC
[7] = tested on: 786-0 renal
[8] = tested on: COLO 205 colon
[9] = tested on: DU-145 prostate
[10] = tested on: K-562 leukemia
[11] = tested on: MALME-3M melanoma
[12] = tested on: MDA-MB-231 breast
[13] = tested on: RXF 393 renal
[14] = tested on: SF-268 CNS
[15] = tested on: SF-295 CNS
[16] = tested on: SF-539 CNS
[17] = tested on: UACC-257 melanoma
[18] = tested on: M14 melanoma
[19] = tested on: NCI-H460 lung
[20] = tested on: HOP-92 NSCLC

Row | SMILES | growth [1] [%] | growth [2] [%] | growth [3] [%] | growth [4] [%] | growth [5] | growth [6] [%] | growth [7] | growth [8] | growth [9] | growth [10] | growth [11] | growth [12] | growth [13] [%] | growth [14] | growth [15] | growth [16] | growth [17] [%] | growth [18] | growth [19] | growth [20] [%]
1 | CCN(CC)c1ccc2c(cc1=O)[C@@H](NC(C)=O)CCc1cc(OC)c(OC)c(OC)c1-2 | 49.5 | 51 | 30.9 | 30.9 | -38.8% (active) | 13.2 | 15.6% | -62.8% (active) | -10.2% (active) | 0.286% (active) | 99% | 15.1% | 58.8 | 24.4% | 11.3% | -3.76% (active) | 63.1 | -0.777% (active) |  | 
2 | CCOC(=O)C1C(=O)C=C(c2ccccc2)CC1c1sc(N(C)Cc2ccccc2)nc1Cl (stereo not given) | 89.1 | 85.8 | 91.2 | 85.6 | 73.5% | 83.8 | 93.2% | 100% | 107% | 73% | 120% | 82.9% | 91.7 | 89.6% | 94.4% | 105% | 90.3 | 94.7% |  | 
3 | c1cc2c(cc1-c1cnc3nonc3n1)OCO2 | 99.3 | 93.4 | 103 | 83.5 | 55.9% | 97.4 | 109% | 91.2% | 103% | 59.3% | 98.6% | 75.1% | 122 | 82.9% | 101% | 73.2% | 93 | 101% |  | 
4 | CCC(=O)NC1=C(Cl)C(=O)C(NC(=O)CC)=C(Cl)C1=O | 94 | 113 | 107 | 111 | -82.7% (active) | 103 | 105% | -91.4% (active) | 44.3% | -24.3% (active) | -63.4% (active) | 91.6% | 39.9 | 118% | 137% | 117% | 107 | 93.7% |  | 
5 | CCCCCCCCCCCCCC | 92.5 |  | 105 | 98.2 |  |  | 99.4% | 108% | 135% | 113% | 113% |  | 112 | 120% | 99.2% | 109% |  | 115% | 108% | 91.3
6 | COC(=O)c1ccc2c(c1)nc(-c1cc3ccccc3[nH]c1=O)n2-c1cc(C(C)(C)C)[nH]n1 | 44.7 | 90.4 | 77 | 66.5 | -2.05% (active) | 81.5 | 33.3% | 71.6% | 83.7% | 32.2% | 96.2% | 68.4% | 89.9 | 72.8% | 93.8% | 92.6% | 78.5 | 58.2% |  | 
7 | Cc1ccsc1C(=O)CC(=O)C(F)(F)C(F)(F)C(F)(F)F | 104 | 93.1 | 104 | 99.4 | 112% | 99.4 | 106% | 112% | 112% |  | 105% | 96.6% | 108 | 107% | 97.1% | 102% | 108 | 117% |  | 
8 | COc1cc([N+](=O)[O-])cc(OC)c1OC | 107 | 112 | 109 | 110 | 83.8% | 110 | 104% | 127% | 115% | 101% | 97.8% | 112% | 124 | 110% | 110% | 114% | 114 | 108% |  | 
9 | CC[C@]1(O)C[C@H]2CN(CCc3c([nH]c4ccccc34)C(C(=O)OC)(c3cc4c(cc3OC)N(C)[C@H]3[C@@](O)(C(=O)OC)[C@H](OC(C)=O)[C@]5(CC)[C@@H]6C[C@@H]6CN6CC[C@]43[C@@H]65)C2)C1 (stereo not given in full) | 19.8 |  | 53.8 | 24.6 | -9.66% (active) | 19.8 | -8.75% (active) | -73.3% (active) | 12.1% |  | 20.5% | -12% (active) | 35 | -4.98% (active) | -15.1% (active) | -22% (active) | 68.2 | -72% (active) | 10.7% | 
10 | Oc1c(C(Nc2cccc3ccccc23)c2ccccc2)ccc2cccnc12 (stereo not given) | 41.8 |  | 37.2 | 52.2 | 16.1% | 33.6 | -13.6% (active) | 38% | 35% | 11.6% | 31.7% | 17.8% | 69.4 | 23.4% | 7.99% (active) | 43.3% | 22.5 | 0.701% (active) | 5.7% (active) | 
